Read-out in assay [1]: TIMP metallopeptidase inhibitor 1 (TIMP1), TIMP1 (gene 7076)
Kind of assay: BSK_hDFCGF_TIMP1: BioMAP Diversity Plus: hDFCGF Assay for TIMP metallopeptidase inhibitor 1 (TIMP1) Biomarker Activity (AID 2283062). Particulars: primary human foreskin fibroblasts; actives raise or lower the signal. An outline of the steps:
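Fibroblasts from human foreskin are treated with test chemical and harvested at 24 h. TIMP-1 is quantified by ELISA, and gain or loss of signal is scored against DMSO.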

Read-out in assay [2]: Monokine induced gamma interferon (MIG), CXCL9 (gene 4283)
Put plainly: BSK_hDFCGF_MIG: BioMAP Diversity Plus: hDFCGF Assay for Monokine induced gamma interferon (MIG) Biomarker Activity (AID 2283063). Particulars: primary human foreskin fibroblasts; actives raise or lower the signal. The gist of the method: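 MIG signal, determined by ELISA, reflects 24 h chemical exposure of human skin primary fibroblasts. DMSO serves as negative control and baseline.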

Read-out in assay [3]: Matrix Metallopeptidase 1 (MMP1), MMP1 (gene 4312)
Kind of assay: BSK_hDFCGF_MMP1: BioMAP Diversity Plus: hDFCGF Assay for Matrix Metallopeptidase 1 (MMP1) Biomarker Activity (AID 2283064). The following applies: primary human foreskin fibroblasts; actives raise or lower the signal. The gist of the method:
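MMP1 levels quantified by ELISA 24 h after dosing human dermal fibroblast cultures, with parallel SRB total-protein staining for overt cytotoxicity. Data fitted in both directions against DMSO baseline.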

Read-out in assay [4]: Vascular cell adhesion molecule 1 (VCAM1), VCAM1 (gene 7412)
Kind of assay: BSK_hDFCGF_VCAM1: BioMAP Diversity Plus: hDFCGF Assay for Vascular cell adhesion molecule 1 (VCAM1) Biomarker Activity (AID 2283065).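 As to AC50: VCAM-1 protein level quantified by ELISA after 24 h chemical exposure.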 Particulars: primary human foreskin fibroblasts; actives raise or lower the signal. The gist of the method: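 Cells are dosed, cultured for 24 h, then VCAM-1 is quantified by ELISA; signal increases and decreases are both fitted relative to DMSO.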

Read-out in assay [5]: Plasminogen activator inhibitor-1 (PAI1), SERPINE1 (gene 5054)
Put plainly: BSK_hDFCGF_PAI1: BioMAP Diversity Plus: hDFCGF Assay for Plasminogen activator inhibitor-1 (PAI1) Biomarker Activity (AID 2283066). The following applies: primary human foreskin fibroblasts; actives raise or lower the signal. An outline of the steps: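 ELISA readout of PAI-1 from primary human skin fibroblast cultures, 24 h after compound addition. Gain or loss of signal was fitted bidirectionally against DMSO baseline.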

Read-out in assay [6]: Intercellular Adhesion Molecule 1 (ICAM1), ICAM1 (gene 3383)
Kind of assay: BSK_KF3CT_ICAM1: BioMAP Diversity Plus: KF3CT Assay for Intercellular Adhesion Molecule 1 (ICAM1) Biomarker Activity (AID 2283067). The following applies: primary human keratinocytes with fibroblasts; actives raise or lower the signal. The gist of the method:
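Dose the keratinocyte/fibroblast co-culture, wait 24 h, measure ICAM-1 by ELISA, then fit increases or decreases against DMSO. Cytotoxicity is checked in parallel cultures by SRB total-protein staining.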

Read-out in assay [7]: Interferon-gamma inducible Protein 10 (IP10), CXCL10 (gene 3627)
Put plainly: BSK_KF3CT_IP10: BioMAP Diversity Plus: KF3CT Assay for Interferon-gamma inducible Protein 10 (IP10) Biomarker Activity (AID 2283068). The following applies: primary human keratinocytes with fibroblasts; actives raise or lower the signal. The gist of the method:
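KF3CT co-culture (keratinocytes + foreskin fibroblasts), 24 h compound, IP-10 by ELISA; bidirectional fit vs DMSO baseline.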

The nature of assay [8]: BSK_KF3CT_SRB: Viability Assessment in the BioMAP Diversity Plus: KF3CT Assay (AID 2283069). The following applies: primary human keratinocytes with fibroblasts. The gist of the method: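 Cytotoxicity was gauged by SRB staining (0.1% SRB, 10% TCA fixation, 560 nm) of parallel cultures at 24 h. The cells were primary human skin keratinocytes co-cultured with fibroblasts, and activity was fitted in both directions against DMSO.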

Read-out in assay [9]: Interleukin-1 alpha (IL1a), IL1A (gene 3552)
Kind of assay: BSK_KF3CT_IL1a: BioMAP Diversity Plus: KF3CT Assay for Interleukin-1 alpha (IL1a) Biomarker Activity (AID 2283070). The following applies: primary human keratinocytes with fibroblasts; actives raise or lower the signal. The gist of the method: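 IL-1a was detected by ELISA 24 h after chemical treatment of a co-culture of human skin keratinocytes and foreskin fibroblasts. Gain or loss of signal was fitted against the DMSO baseline.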

Read-out in assay [10]: TIMP metallopeptidase inhibitor 2 (TIMP2), TIMP2 (gene 7077)
Put plainly: BSK_KF3CT_TIMP2: BioMAP Diversity Plus: KF3CT Assay for TIMP metallopeptidase inhibitor 2 (TIMP2) Biomarker Activity (AID 2283071). The following applies: primary human keratinocytes with fibroblasts; actives raise or lower the signal. The gist of the method:
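ELISA readout of TIMP-2 in keratinocyte plus foreskin fibroblast co-cultures (human skin primary cells), 24 h post-dose. Gain or loss of signal fitted relative to DMSO.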

Read-out in assay [11]: Transforming growth factor beta 1 (TGFb1), TGFB1 (gene 7040)
Kind of assay: BSK_KF3CT_TGFb1: BioMAP Diversity Plus: KF3CT Assay for Transforming growth factor beta 1 (TGFb1) Biomarker Activity (AID 2283072). Particulars: primary human keratinocytes with fibroblasts; actives raise or lower the signal. The gist of the method: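 Read-out: ELISA for TGF-b1 in keratinocyte/foreskin fibroblast human skin co-culture, 24 h after dosing; bidirectional curve fit vs DMSO baseline; gain or loss of signal scored.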

Read-out in assay [12]: C-C motif chemokine 2 (Homo sapiens) (UniProt P13500)
Put plainly: BSK_KF3CT_MCP1: BioMAP Diversity Plus: KF3CT Assay for Monocyte Chemoattractant Protein 1 (MCP1/CCL2) Biomarker Activity (AID 2283073). The following applies: primary human keratinocytes with fibroblasts; actives raise or lower the signal. The gist of the method:
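Keratinocytes and foreskin fibroblasts were co-cultured, dosed with chemical, and sampled 24 h later. MCP-1 was quantified by ELISA, and the endpoint was analyzed with bidirectional fitting using DMSO as negative control.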

Read-out in assay [13]: Matrix Metallopeptidase 9 (MMP9), MMP9 (gene 4318)
Put plainly: BSK_KF3CT_MMP9: BioMAP Diversity Plus: KF3CT Assay for Matrix Metallopeptidase 9 (MMP9) Biomarker Activity (AID 2283074).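 As to AC50: MMP9 protein level quantified by ELISA in the co-culture.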 The following applies: primary human keratinocytes with fibroblasts; actives raise or lower the signal. An outline of the steps: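 MMP-9 quantified by ELISA after 24 h chemical treatment of primary human skin keratinocyte/fibroblast co-cultures; gain or loss fitted against DMSO, with parallel SRB staining (0.1% SRB, 560 nm) for overt cytotoxicity.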

Read-out in assay [14]: E-selectin (Homo sapiens) (UniProt P16581)
Kind of assay: BSK_LPS_Eselectin: BioMAP Diversity Plus: LPS Assay for Eselectin Biomarker Activity (AID 2283077). Particulars: primary human HUVEC with PBMC; actives raise or lower the signal. An outline of the steps: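 Signal of E-selectin, detected by ELISA, served as the endpoint; cells were umbilical vein endothelium with PBMC, read 24 h after treatment. DMSO defined baseline, and both increases and decreases were fitted.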

Read-out in assay [15]: Interleukin-8 (IL8), CXCL8 (gene 3576)
Kind of assay: BSK_LPS_IL8: BioMAP Diversity Plus: LPS Assay for Interleukin-8 (IL8) Biomarker Activity (AID 2283078). The following applies: primary human HUVEC with PBMC; actives raise or lower the signal. An outline of the steps:
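Endothelial cells and PBMC from human donors are co-cultured, treated with chemicals and LPS, then assayed for IL-8 by ELISA after 24 h. Parallel SRB staining (0.1% SRB after 10% TCA fixation, 560 nm) flags cytotoxicity.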

Assay [16] can be described thus: BSK_LPS_SRB: Viability Assessment in the BioMAP Diversity Plus: LPS Assay (AID 2283079).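 Also: total protein by sulforhodamine B absorbance as a cytotoxicity measure; measured one day after compound addition; fitted in both directions against DMSO so loss or gain of signal counts.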 Particulars: primary human HUVEC with PBMC. The gist of the method: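 Overt cytotoxicity was gauged by sulforhodamine B total-protein staining in a primary human vascular endothelial and mononuclear cell co-culture 24 h post-dosing. Activity was fitted in both directions relative to DMSO.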

Read-out in assay [17]: Interleukin-1 alpha (IL1a), IL1A (gene 3552)
Kind of assay: BSK_LPS_IL1a: BioMAP Diversity Plus: LPS Assay for Interleukin-1 alpha (IL1a) Biomarker Activity (AID 2283080). The following applies: primary human HUVEC with PBMC; actives raise or lower the signal. The gist of the method:
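Measured: IL-1 alpha via ELISA at 24 h in LPS-activated human umbilical vein endothelium–PBMC co-culture. Baseline: DMSO, bidirectional fitting.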

Read-out in assay [18]: Monocyte Chemoattractant Protein-1 (MCP1), CCL2 (gene 6347)
Put plainly: BSK_LPS_MCP1: BioMAP Diversity Plus: LPS Assay for Monocyte Chemoattractant Protein-1 (MCP1) Biomarker Activity (AID 2283081).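 As to AC50: secreted MCP-1 protein quantified by ELISA in culture supernatant.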 Particulars: primary human HUVEC with PBMC; actives raise or lower the signal. The gist of the method: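 LPS-stimulated HUVEC/PBMC co-culture; chemical, 24 h; MCP-1 by ELISA; bidirectional fit vs DMSO; cytotoxicity via SRB (0.1% stain, 10% TCA fix, 560 nm) in parallel wells.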

Read-out in a further assay: CD40, CD40 (gene 958)
Put plainly: BSK_LPS_CD40: BioMAP Diversity Plus: LPS Assay for CD40 Biomarker Activity (AID 2283076). The following applies: primary human HUVEC with PBMC; actives raise or lower the signal. The gist of the method: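 CD40 signal, measured by ELISA, is fitted in both directions relative to DMSO vehicle. The system is an LPS-driven human vascular primary co-culture of endothelial cells and PBMC, sampled 24 h after compound addition.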

The source made the active and inactive calls. The calls were made as follows: active = hit-call score of the fitted dose curve at least 0.9, where 1 is the maximum; inactive = score below 0.9.

Experimental findings from PubChem BioAssay (EPA / NIEHS) are described below.

E-selectin (Homo sapiens), sequence (P16581 whole entry, looked up): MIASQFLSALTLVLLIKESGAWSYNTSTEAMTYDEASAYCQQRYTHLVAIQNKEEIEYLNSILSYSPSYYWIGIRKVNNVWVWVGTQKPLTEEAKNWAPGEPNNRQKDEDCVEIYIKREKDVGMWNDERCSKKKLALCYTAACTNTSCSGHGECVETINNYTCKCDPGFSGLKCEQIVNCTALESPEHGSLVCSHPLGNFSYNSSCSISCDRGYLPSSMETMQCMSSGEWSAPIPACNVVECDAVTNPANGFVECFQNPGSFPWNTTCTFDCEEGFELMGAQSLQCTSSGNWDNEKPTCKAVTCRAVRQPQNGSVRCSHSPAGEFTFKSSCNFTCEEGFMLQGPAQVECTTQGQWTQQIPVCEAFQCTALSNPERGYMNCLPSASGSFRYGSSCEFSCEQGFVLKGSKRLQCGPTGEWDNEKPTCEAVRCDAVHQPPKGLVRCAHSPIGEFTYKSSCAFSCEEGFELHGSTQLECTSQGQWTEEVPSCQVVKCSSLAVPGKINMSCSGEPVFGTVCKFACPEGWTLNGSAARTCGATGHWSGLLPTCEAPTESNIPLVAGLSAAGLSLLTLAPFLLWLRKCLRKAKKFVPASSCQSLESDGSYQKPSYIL

Regarding `CCCCCCCCOC(=O)c1cc(O)c(O)c(O)c1`, the AC50 (commonly the concentration at which the activity in the assay is half-maximal) was 37.8 µM (active) in [1]; 19.7 µM (active) in assay [2]; 37.6 µM (active) in assay [3]; 7.8 µM (active) in assay [4]; 15.2 µM (active) in assay [5]; 29.2 µM (active) in assay [6]. In addition, the AC50 was 12.3 µM (active) in assay [7]; 15.3 µM (active) in assay [8]; 25.5 µM (active) in [9]; 13.2 µM (active) in assay [10]; 8.45 µM (active) in assay [11]; 27.4 µM (active) in [12]. Also, the AC50 in assay [13] was 8.92 µM (active); in [14], 36.6 µM (active); in assay [15], 24.6 µM (active); in assay [16] it was 25.6 µM (active); in assay [17], 20 µM (active); in assay [18], 26.7 µM (active).

On to `Cc1oc2c(NC(=O)c3c(Cl)cccc3Cl)cccc2c1C(C)(C)O`, for which the AC50 was 12.3 µM (active) in assay [1]; 10.7 µM (active) in assay [3]; 14.2 µM (active) in assay [5]; 5.2 µM (active) in [10]; 6.04 µM (active) in assay [14]; 26.5 µM (active) in [16]. In addition, the outcome in assay [2], in [4], in [6], in assay [7], in assay [8] and in assay [9] was inactive. Also, the outcome in [11] is “inactive”; in [12], “inactive”; in assay [13], “inactive”; with CD40, CD40 (gene 958), “inactive”; in [15], “inactive”; in assay [18], “inactive”.

Consider `CN1C(=O)N(c2ccccc2Br)Cc2cnc(Nc3ccc4c(c3)OCC(CO)O4)nc21` (configuration not stated), for which the AC50 was 6.79 µM (active) in assay [1]; 22.2 µM (active) in assay [2]; 9.31 µM (active) in assay [3]; 34.1 µM (active) in assay [4]; 3.21 µM (active) in [5]; 21.6 µM (active) in [7]. The AC50 is 16.2 µM (active) in [8]; 10.4 µM (active) in [9]; 13.7 µM (active) in assay [10]; 15.3 µM (active) in assay [11]; 31 µM (active) in [12]; 6.07 µM (active) in [13]. In addition, the AC50 with CD40, CD40 (gene 958) was 7.42 µM (active); in assay [14], 7.07 µM (active); in assay [15], 6.07 µM (active); in [16], 4.68 µM (active); in [18] it was 5.19 µM (active). In assay [6], the result was inactive.

With `CO[C@H]1/C=C/O[C@@]2(C)Oc3c(C)c(O)c4c(O)c(c(/C=N/N5CCN(C)CC5)c(O)c4c3C2=O)NC(=O)/C(C)=C\C=C\[C@H](C)[C@H](O)[C@@H](C)[C@@H](O)[C@@H](C)[C@H](OC(C)=O)[C@@H]1C`, the result in assay [1], in [2], in assay [4], in [5], in [6] and in assay [7] was inactive. The outcome in assay [8], in assay [9], in assay [10], in [11], in assay [12] and in assay [13] was inactive. Moreover, the outcome was “inactive” in the assay with CD40, CD40 (gene 958); “inactive” in assay [14]; “inactive” in assay [15]; “inactive” in assay [16]; “inactive” in [17]; “inactive” in [18].
